D2 ag-1: D2 dopamine receptor (human) agonism | HEK293 T-REx D2 cells, calcium flux agonist mode | activation, % at 2 µM | hit rate 0.53% among 340,000;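 active means activation over 3 SD above normal in the single-dose calcium agonist read, cut at about 30% in these data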; further: 0% is about no effect
Target sequence (P14416 whole entry, looked up): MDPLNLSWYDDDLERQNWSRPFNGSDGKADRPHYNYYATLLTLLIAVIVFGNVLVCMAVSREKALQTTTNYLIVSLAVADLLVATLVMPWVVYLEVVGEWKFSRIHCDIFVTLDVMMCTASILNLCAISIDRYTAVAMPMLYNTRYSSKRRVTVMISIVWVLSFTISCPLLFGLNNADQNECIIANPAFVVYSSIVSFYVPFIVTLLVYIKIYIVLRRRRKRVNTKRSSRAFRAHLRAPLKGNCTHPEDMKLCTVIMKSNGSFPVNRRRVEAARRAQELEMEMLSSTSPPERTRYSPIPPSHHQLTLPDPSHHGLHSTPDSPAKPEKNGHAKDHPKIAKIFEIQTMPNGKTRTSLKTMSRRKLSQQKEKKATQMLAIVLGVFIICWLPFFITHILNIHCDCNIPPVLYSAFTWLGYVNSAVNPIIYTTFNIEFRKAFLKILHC
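Agonism is scored from calcium flux in a force-coupled, inducible HEK293 cell line expressing D2, read kinetically for 180 s after compound addition against dopamine controls.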
D2 PAM-1: D2 dopamine receptor (human) potentiation; HEK293 T-REx D2, calcium flux, EC20 dopamine potentiation; potentiation, % at 10 µM; hit rate 0.34% among 340,000; AID 485347;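 active means potentiation over 3 SD above the plate norm, cut at about 30% in these data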; further: 0% is about no effect
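Potentiation of an EC20 dopamine calcium response is measured in a force-coupled, tetracycline-inducible Hek293 Trex D2 line. Compound-only kinetic reads over 180 s flag agonists before dopamine addition.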
D2 antagonist: D2 dopamine receptor (human) antagonism; P14416; HEK293 TREx D2 cells, calcium flux, dopamine EC80; inhibition, % at 10 µM; hit rate 2% among 340,000; AID 485344; in the data active means inhibition above about 30%; inactive means below that, where a call was filed; further: 0% is about no effect
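Overnight-induced (tetracycline, 30 C) HEK293 T-REx cells carrying force-coupled D2 receive a no-wash calcium dye, then compound, then EC80 dopamine at 180 s; signals are read kinetically throughout.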
Anesthetic bind: binds horse apoferritin like a general anesthetic. P02791. apoferritin/1-aminoanthracene competitive binding, fluorescence. Potency, µM (top dose mostly 77.5 µM), for inactives: at the top dose activity change, negative = displacement, actives largely listed as inhibitors. hit rate 0.074% among 350,000; active means well fitted inhibition curve with a large enough effect; inconclusive means small, poorly fitted or top-dose-only effect; inactive means no such curve, though single readings can be large or run the other way; further: potency means the concentration at half of the fitted maximal effect; on the % scale 0 is the no-effect control and ±100 the full control effect; nearly all actives have a fitted effect of over 20% in size
Target sequence (P02791 2-175 limits assumed): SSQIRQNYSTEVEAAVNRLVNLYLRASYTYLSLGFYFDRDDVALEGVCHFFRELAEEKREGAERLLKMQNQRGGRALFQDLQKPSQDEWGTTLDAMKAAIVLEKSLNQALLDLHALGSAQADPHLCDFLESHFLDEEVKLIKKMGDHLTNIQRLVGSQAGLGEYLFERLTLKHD
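Horse-spleen apoferritin (10 uM) in 50% saturated 1-aminoanthracene in PBS was incubated 10 min at room temperature with compound. Fluorescence (ex 380, em 535 nm) was normalized to free and bound 1-AMA, with concentration-response fitted by a four-parameter Hill equation.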
D2 PAM-2: potentiates the human D2 dopamine receptor allosterically | P14416 | DiscoveRx D2 beta-arrestin cells, luminescence, 90 min; 100% = 57 uM dopamine signal | potentiation, % (concentration not given with the values) | hit rate 0.23% among 360,000 | AID 624464; in the data active means potentiation above about 50%; inconclusive means mostly about 30% to 49%
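PathHunter D2 cells, attached overnight at 37 deg C, received compound in DMSO plus dopamine at EC20 (50 nM final) for 90 min at 37 deg C. Beta-arrestin recruitment was read as luminescence after 1 h with detection reagent at ambient temperature.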
D2 ag-2: agonists of human D2 dopamine receptor (beta-arrestin) | P14416 | DiscoveRx PathHunter D2 beta-arrestin, luminescence, 90 min; 100% = 57 uM dopamine signal | activation, % (no concentration beside the values) | hit rate 0.084% among 360,000; in the data active means activation above about 40%; inconclusive means between about 15% and that limit
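DiscoveRx PathHunter D2 beta-arrestin cells (2,100/well) attached overnight, then compound-stimulated 90 min at 37 C in HBSS/10 mM HEPES/0.1% Tween-20 buffer; beta-galactosidase complementation read by luminescence after 1 h at ambient temperature. Dopamine 57 uM final (EC100) as control.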
Numbers without * were called inactive; ? = inconclusive; . = no result shown. Shown are actives, neighbours in structure and some others; about 2.5% of the full set was active somewhere.

SMILES	D2 ag-1	D2 PAM-1	D2 antagonist	Anesthetic bind	D2 PAM-2	D2 ag-2
Cc1ccsc1C(=O)C1CCCN(Cc2cccc(OCCO)c2)C1 (centres undefined)	-0.3	-23.3	51.9*	-13.9%	-16.6	-0.8
CCCCOc1ccc(CCN)cc1Cl	2.9	3.1	41.8*	?	-20.3	-5.7
CN(C)P1(N(C)C)=Nc2c(c(N)nn2C)C(c2ccccc2)=N1	-1.6	-4.5	31.5*	-15.2%	1.0	0.7
CCOc1ccc(C2C(C#N)=C(N)Oc3c2c(=O)oc2ccccc32)cc1 (centres undefined)	-0.7	-3.8	30.7*	?	-11.4	-3.3
COc1cccc(CNCCc2c[nH]c3ccccc23)c1	1.8	-20.9	46.3*	-4.5%	-23.3	3.4
OC(CN1CCC(c2c[nH]c3ccccc23)CC1)C(F)(F)F (centres undefined)	0.4	-15.4	77.0*	-6.2%	-9.9	-5.3
Cc1ccc2c(c1)C1CN(C)CCC1N2C(=O)Cn1cnc2c1c(=O)n(C)c(=O)n2C (centres undefined)	-0.1	14.3	10.1	-6.5%	-5.2	-1.6
N#CC1=C(N)Oc2c(c(=O)oc3ccccc23)C1c1ccncc1 (centres undefined)	-0.2	-8.2	-10.8	-3.0%	-6.9	-0.3
COC(=O)C1=C(c2ccccc2OCc2ccccc2)C[C@@H]2CC[C@H]1N2C(=O)NCc1ccc(Cl)cc1	0.2	-3.0	-0.6	.	-15.2	0.0
CCC(C)N1C(=O)NC(=O)C2(Cc3c(ccc4ccccc34)N(C)C2)C1=O (centres undefined)	-0.6	9.8	-26.8	?	76.5*	7.5
Cn1nc(N)c2c1N=P(N1CCOCC1)(N1CCOCC1)N=C2c1ccccc1	-0.5	5.4	2.5	-10.6%	5.1	-4.3
COc1ccc(CN2CCCC(C(=O)c3sccc3C)C2)cc1O (centres undefined)	0.5	-16.9	41.0*	-20.6%	-7.8	4.9
Cc1ncc([N+](=O)[O-])n1CCOC(N)=O	-0.6	5.1	38.2*	-4.3%	-11.4	-0.6
COc1c(C)cc(C(=O)C2CCCN(Cc3cccc(O)c3)C2)cc1C (centres undefined)	1.1	1.2	-5.1	?	-2.6	-5.5
CCOC(=O)Cn1cc([N+](=O)[O-])nc1[N+](=O)[O-]	.	-8.4	.	-3.6%	?	8.9
O=C(O)c1ccc(-n2c(O)c(/C=C3\C=Nc4ccccc43)c(=O)[nH]c2=O)cc1	-1.9	3.4	-15.4	-3.6%	-6.9	-4.4
CC1=CC(=O)C2=C(C)CC(O)C3C(C)C(=O)OC3C12 (centres undefined)	0.1	3.5	35.2*	-2.3%	2.8	2.0
COc1ccc(C(c2nnnn2Cc2ccccc2)N2CCC3(CC2)C(=O)NCN3c2ccccc2)cc1 (centres undefined)	.	.	.	.	0.8	6.2
COc1cccc(-c2nn3c(=O)cc(CN4CCN(C(=O)COc5ccccc5C)CC4)nc3s2)c1	.	11.9	.	-11.6%	.	.
CC1[C@H]2Cc3ccc(O)cc3[C@]1(C)CCN2CCc1ccccc1 (some centres undefined)	.	.	.	.	-23.7	2.8
CCN1C(=O)NC(=O)/C(=C/c2cc(C)n(-c3sc(C)c(C)c3C#N)c2C)C1=O	-1.5	44.2*	-24.3	-4.0%	11.2	0.1
NC(=O)Cn1cc(C=C2C(=O)NC(=O)NC2=O)c2ccccc21	-0.2	6.9	-8.4	6.5%	-3.4	-3.9
OCC12COC3c4ccccc4C(OC1)N32 (centres undefined)	0.8	-0.4	-21.4	-0.4%	-0.8	-1.3
COC(=O)C(O)(c1ccc(NC(=S)NC(=O)c2ccc(Cl)cc2Cl)cc1)C(F)(F)F (centres undefined)	10.8	32.0*	-0.1	?	-31.6	-6.3
CSc1ccccc1C(=O)C1CCCN(Cc2ccn[nH]2)C1 (centres undefined)	21.9	-20.0	48.4*	-9.4%	-3.2	-1.2
SMILES	D2 ag-1	D2 PAM-1	D2 antagonist	Anesthetic bind	D2 PAM-2	D2 ag-2
O=c1[nH]c2ccccc2n1C1CCN(C(CCc2ccccc2)c2nnnn2-c2ccc3c(c2)OCCO3)CC1 (centres undefined)	.	.	.	.	58.1*	11.3
C[C@]12CCC3C(CC[C@H]4C[C@@H](O)CC[C@]34C)C1C[C@@H](O)[C@]2(C)O (some centres undefined)	.	.	.	.	-1.1	1.6
CCOC(=O)c1c(-n2c(C)cc(/C=C3/C(=O)NC(=O)N(CC)C3=O)c2C)sc2c1CCCC2	.	.	.	.	-14.3	-4.7
COc1c(C)cc(C(=O)C2CCCN(Cc3cccc(C)n3)C2)cc1C (centres undefined)	37.7*	-6.3	5.0	-16.6%	-16.2	-4.9
CCOC(=O)C(O)(c1ccc(NC(=S)NC(=O)c2ccc(Cl)cc2Cl)cc1)C(F)(F)F (centres undefined)	21.0	14.9	7.9	?	-18.9	-7.0
CCC1(c2cccc(O)c2)CCCCN(C)C1 (centres undefined)	1.0	-9.3	39.3*	.	-2.7	-2.4
CCCN1CCCC(C(=O)c2cc(C)c(OC)c(C)c2)C1 (centres undefined)	0.7	-27.4	86.3*	-9.0%	-13.5	-1.6
COc1ccc(CCN)cc1O	.	.	.	.	-17.1	4.1
CCn1cc(C=C2C(=O)NC(=O)NC2=O)c2ccccc21	1.1	-1.3	37.9*	-0.3%	3.4	-2.5
COc1ccc(C(c2nnnn2-c2ccc3c(c2)OCCO3)N2CCC(n3c(=O)[nH]c4ccccc43)CC2)cc1 (centres undefined)	.	.	.	.	13.6	14.7
CNCCc1ccc(O)c(O)c1	.	.	.	.	66.4*	76.5*
CN(C)C1(CNC(=O)Nc2ccc(Cl)c(Cl)c2)CCCCC1	2.6	-33.8	54.3*	-3.6%	-15.2	-2.0
COc1ccc(OCC#CCN2CCCCCC2)cc1	-0.9	-17.4	27.2	-5.4%	-18.0	1.9
Cc1cc(C)cc(N2C(=O)NC(=O)/C(=C\c3cccn3-c3ccc(Cl)cc3)C2=O)c1	-0.4	8.8	37.8*	-20.5%	-7.4	0.6
COc1ccc(NC(=O)CCc2nc(C3=CCN(Cc4cccc(Cl)c4)CC3)no2)c(OC)c1	-1.2	-8.2	.	58.6%	.	.
COc1cc(CN2CCCC(C(=O)c3sccc3C)C2)cc(OC)c1O (centres undefined)	0.0	-7.5	1.4	-20.5%	-40.6	0.2
Cc1ccc(C(C)C)c(OCC#CCN2CCCC2)c1	-1.0	-25.6	34.7*	-8.5%	61.5*	3.5
O=c1[nH]c2ccccc2n1C1CCN(C(c2ccnc3ccccc23)c2nnnn2-c2ccc3c(c2)OCCO3)CC1 (centres undefined)	.	.	.	.	50.4*	?

From PubChem BioAssay
